# Measurements as given in publication PMC12136788.
# Substitutions are numbered along the chain they refer to. Over roughly 5,800 sequences, “enrichment r” has its median near 0.68; the highest 2% begin near 11. The list comes from a sample in which the highest values are over-represented; it also holds similar and randomly drawn sequences.
# B1: chr11:107429260:107429366:-|CDS|ENSG00000152404|unk|FALSE|unique (ssRNA)
# RNA: GGGAGUUCUACAGUCCGACGAUCGAGGAAACCCACAUAUUCAGAUAAAGCACAAAAUUGUCAAGAAAGUAGAGAAUCAGACUUAGUAAAAUAUGGUAACAGUUCAAGGGAUAGAUAUGCUACAACAGAUACUGCAAAAAAUAGCAACAGAGGAUUGAGCAUCA
# B2: chr7:5606511:5606625:+|3pUTR|ENSG00000075618|msi1_unk|FALSE|overlapping (ssRNA)
# RNA: GGGAGUUCUACAGUCCGACGAUCGGGUGUCUUGGUCUUUUAUUUUUUGUAAGUGUCAUUUGUAUAACUCUAAACGCCCAUGAUAGUAGCUUCAAACUGGAAAUAGCGAAAUAAAAUAACUCAGUCUGCAGCCCCAGGCCGGCCCAACAGAGGAUUGAGCAUCA
# B3: chr11:62152232:62152344:+|3pUTR|ENSG00000149503|unk|FALSE|unique (ssRNA)
# RNA: GGGAGUUCUACAGUCCGACGAUCUGCUCUGUAAAUAGUUGUUUUAAUUUAGCUGAAUGUUAGCAUUUUAGUCUUUGGCAUUUUAGCGUUUGGGAGGUAGAUUAAUAAAGUAUAUUCCUUCAAGCCUGCUGUUGAUACCAUGAACAACAGAGGAUUGAGCAUCA
# B4: chr18:9400975:9401076:+|3pUTR|ENSG00000128791|msi1|FALSE|unique (ssRNA)
# RNA: GGGAGUUCUACAGUCCGACGAUCUAUAAAAAUAGAUAAUGCUCUUGGACACAUUUUGUAUUAUUCAUGAUCUGAAUAGUAGUUAGUUAAAAGAUCAUUUGUAAUAUUAUGAUCAACUGUUAUAAAUUAAGGUCUUAAUACCUUCAACAGAGGAUUGAGCAUCA
# B5: chr10:104129887:104130138:-|three_prime_utr|ENSG00000197748|control|control|control (ssRNA)
# RNA: GGGAGUUCUACAGUCCGACGAUCAAAAAAUCAUUUCAUUUGGGUAAAAUGAUUUCCUUUUCUUUCUUACUGGGAAAUUGAAGUAGCAUGUCCUCUGAGUUGCAUGUUUUAGAUAAAAAAUUGUUUAAUUUUAGCCUUAAUUGUCAACAGAGGAUUGAGCAUCA
# B6: chr3:46835109:46836203:-|three_prime_utr|ENSG00000160808|control|control|control (ssRNA)
# RNA: GGGAGUUCUACAGUCCGACGAUCUGAAGGCACAAGCUGUUCCAGUAUAAUAAAGAAAAUAAUUAAAUUAAGAAAAGUUAUACUAGAAAUAAGAUAUAGGUAUGAUUAUUAUUAAUCAUUAGUUUGUAGUAUUACUUUGUUCUACAACAGAGGAUUGAGCAUCA
# B7: chr15:38352922:38353023:+|3pUTR|ENSG00000166068|msi1|FALSE|unique (ssRNA)
# RNA: GGGAGUUCUACAGUCCGACGAUCUACAUAUAAAUUUAUUUCUUUUGCAGAGCAUUAUAUUACUGGAUGUUUAAUUUACAAAAUAGUUGGGUAAAUGUUCCAACAAACUUUAAAGUACCUUGAAGUCAAAUUGUCUGUUUUUGUCAACAGAGGAUUGAGCAUCA
# B8: chr15:38352922:38353023:+|3pUTR|ENSG00000166068|msi1|total|mutant (ssRNA)
# RNA: B7 RNA with U83C, A84C
# B9: chr15:76949589:76949706:+|3pUTR|ENSG00000117906|msi1_unk|total|mutant (ssRNA)
# RNA: GGGAGUUCUACAGUCCGACGAUCAUAAAUUUUUGUUUUUGUUCUAAGCCGAUUUAAUUUGGGAACUGACAGGACAAUGUUUUCCGGUUCCGCAUUUUGUUUAAAAACCUUUAAAGAAACCUUCCGAAGGACUCCGACCUCACACAACAGAGGAUUGAGCAUCA
# B10: chr7:38725943:38726055:-|3pUTR|ENSG00000006715|unk|total|mutant (ssRNA)
# RNA: GGGAGUUCUACAGUCCGACGAUCGAAAUUUUGGGGUCCACCGUGAAUAUUUUGUUAUUUAUUUGUUUGGCUCAUUCUUUAUACCGUAAUGGAAACAUAAGUCCCGGAGUCCGAAAUGAAUUUUUCCGACCUCCGUAAAACCAUCAACAGAGGAUUGAGCAUCA
# B11: ENSG00000168003:stop:overlap|stop_codon|ENSG00000168003|stop_codon|NA|stop_codon (ssRNA)
# RNA: GGGAGUUCUACAGUCCGACGAUCCUGACAUCCCAGGGGCUGUAAGUGCCAACAUGACUGUGAAGGUAAGAGUUCUAGAUGGGUAGAAACUGACCGGUGGAGGGUGGGCUGGGCUUGUAGAAGUCUGUACCCAGGGGAGCCCCUCAACAGAGGAUUGAGCAUCA
# B12: chr4:168926953:168927063:+|3pUTR|ENSG00000129116|msi1_unk|FALSE|overlapping (ssRNA)
# RNA: GGGAGUUCUACAGUCCGACGAUCCAAAAGAGUUUUCUAACAAGGUUAAUACCUUAGUUCUUAACAUUUUUUUUCUUUAUGUGUAGUGUUUUCAUGCUACCUUGGUAGGAAACUUAUUUACAAACCAUAUUAAAAGGCUAAUUUCAACAGAGGAUUGAGCAUCA
# B13: chr11:69651696:69651723:+|3pUTR|ENSG00000110092|msi1_unk|total|mutant (ssRNA)
# RNA: GGGAGUUCUACAGUCCGACGAUCGAGGAUCCGGUUCCAUCCUUUACGUGUUUAAAAAAAAGCAUAAAAACAUUUUAAAAACACCGAAAAAUUCAGCAAACCAUUUUUAAAGCCGAAGAGGGUUUCCGGCCGAAAAACAUAUUCCAACAGAGGAUUGAGCAUCA
# B14: chr11:69651696:69651723:+|3pUTR|ENSG00000110092|msi1_unk|FALSE|overlapping (ssRNA)
# RNA: B13 RNA with C30U, C31A, C83U, C84A, C112U, C113A, C125U, C126A, C129U, C130A
# B15: chr4:138171112:138171219:-|3pUTR|ENSG00000151012|msi1|FALSE|unique (ssRNA)
# RNA: GGGAGUUCUACAGUCCGACGAUCUUUUUUUUUUUCACAUCAGUUUGAUCAGGAAAGUGUAUAACACAUCUUAGAGCAAGAGUUAGUUUGGUAUUAAAUCCUCAUUAGAACAACCACCUGUUUCACUAAUAACUUACCCCUGAUCAACAGAGGAUUGAGCAUCA
# B16: chr11:69651733:69651797:+|3pUTR|ENSG00000110092|msi1_unk|FALSE|overlapping (ssRNA)
# RNA: GGGAGUUCUACAGUCCGACGAUCAAAACAUUUUAAAAACAUAGAAAAAUUCAGCAAACCAUUUUUAAAGUAGAAGAGGGUUUUAGGUAGAAAAACAUAUUCUUGUGCUUUUCCUGAUAAAGCACAGCUGUAGUGGGGUUCUAGCAACAGAGGAUUGAGCAUCA
# B17: chr4:168926953:168927063:+|3pUTR|ENSG00000129116|msi1_unk|total|mutant (ssRNA)
# RNA: B12 RNA with U54C, A55C, U83C, A84C, U105C, A106C
# B18: chr4:67617988:67618115:-|3pUTR|ENSG00000033178|unk|FALSE|unique (ssRNA)
# RNA: GGGAGUUCUACAGUCCGACGAUCAAAUGUAGAAUGUUAAAAAUUAUUGCUAGGGUAGUCUUUUUUUUUUCCAGAAACCUAAUUAGGGUAUUAAAUUUUGUGUUUUUUUUGUUUUUUUUUUUUAAACAGAAGCAUGUUAUUUCACAACAGAGGAUUGAGCAUCA
# B19: chr2:16549458:16552935:-|three_prime_utr|ENSG00000197872|control|control|control (ssRNA)
# RNA: GGGAGUUCUACAGUCCGACGAUCUUGCUACUGGAGUCCUUUAACAACAUCUAUAACGAUAAAAAAUUCCUAAUUGUUUGUGGUAGUAUUUUAAUUCUAGAUGUGUUAUCUCUCUGGGAAGUAUAGUUUAUAGAAACACAAAAUCAACAGAGGAUUGAGCAUCA
# B20: chr4:67617988:67618115:-|3pUTR|ENSG00000033178|unk|total|mutant (ssRNA)
# RNA: B18 RNA with U29C, A30C, U50C, A51C, U55C, A56C, U83C, A84C
# B21: chr3:23980279:23980388:+|3pUTR|ENSG00000174738|unk|FALSE|unique (ssRNA)
# RNA: GGGAGUUCUACAGUCCGACGAUCUUUUUCUUUUCCAAUAUAAAGUUUGCUGAAUGUACAAGAAGAGUUUAUCACUUAGGAUAUAGAAUUUUUUUAGGGGUUGGGGGAGGGGAUCUGUUAGGAAACUGUUACCUAUAAACAAAGCAACAGAGGAUUGAGCAUCA
# B22: chr1:6525536:6525637:-|3pUTR|ENSG00000162408|msi1|total|mutant (ssRNA)
# RNA: GGGAGUUCUACAGUCCGACGAUCACAGUUUGUGUGCCAUUAAAACAGAGAUUCCUCAGAAAGUUCUUCAGGGACCUGGUUAUCCGAAUCAGGAUAAAAAUAAGGAAACUGGGGCCAUUACAAUGUACCGAGAAGGAAGGAAGACAACAGAGGAUUGAGCAUCA
# Biological target: T1, UNK ZnF1-6 (called full-length) (human, UniProt Q9C0B0 30-357)
# T1 sequence: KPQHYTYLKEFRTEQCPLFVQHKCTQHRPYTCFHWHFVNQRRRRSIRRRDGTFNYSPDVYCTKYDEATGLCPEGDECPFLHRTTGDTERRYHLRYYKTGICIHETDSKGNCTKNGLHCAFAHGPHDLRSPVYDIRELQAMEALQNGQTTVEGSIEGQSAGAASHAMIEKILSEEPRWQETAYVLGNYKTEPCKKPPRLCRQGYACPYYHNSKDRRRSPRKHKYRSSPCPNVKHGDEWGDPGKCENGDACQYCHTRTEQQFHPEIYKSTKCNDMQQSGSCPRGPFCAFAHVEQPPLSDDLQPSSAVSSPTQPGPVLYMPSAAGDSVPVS
# Assay: nsRBNS (natural sequence RNA bind-n-seq); RBNS binding buffer (assumed for nsRBNS): 25 mM Tris pH 7.5, 150 mM KCl, 3 mM MgCl2, 0.01% Triton X-100, 500 ug/ml BSA, 20 U/ml SUPERase-In, 4 C; UNK is unkempt and MSI1 is Musashi-1; names of the RNAs are library labels; protein concentration not given here; high values mean tight binding
row,Binder,binding signal [enrichment R]
1,B1,1.66
2,B2,1.39
3,B3,110
4,B4,2.18
5,B5,13.5
6,B6,4.03
7,B7,1.48
8,B8,0.824
9,B9,0.382
10,B10,0.419
11,B11,0.906
12,B12,20.1
13,B13,0.444
14,B14,13.5
15,B15,2.58
16,B16,8.88
17,B17,1.12
18,B18,28.1
19,B19,4.45
20,B20,0.765
21,B21,3.03
22,B22,0.553
